Pf Dd2 growth = inhibitors of Plasmodium falciparum Dd2 growth; 120,000 tested, 4.3% active; P. falciparum Dd2 growth, SYBR Green, 72 h; Potency, µM (top dose mostly 28.9 µM), without a hit: top-dose activity, negative = inhibition, usual class: inhibitors; active = well fitted inhibition curve with a large enough effect;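 note: plate controls were DMSO vehicle for no effect and reference drug for full effect; nearly all actives have a fitted effect of over 65% in size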
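Readout: SYBR Green fluorescence, 485 nm excitation, 535 nm emission, after ~16 h lysis at 37C. Before that, Dd2-infected red cells (2.5% hematocrit) grew 72 h with compound, 29 uM top final concentration.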
Numbers without * were called inactive; i = inactive; [ ] = remark or other dose. Many of the other results were omitted from the sample, so hits are more common in it than they were. Potency is the fitted concentration of half-maximal effect.

SMILES	Pf Dd2 growth
CSc1ccc(-c2noc(-c3nnn4c3COC(c3ccc(F)cc3)C4)n2)cc1 (stereo not given)	i
COc1ccc(C(=O)N[C@@H]2CCC[C@@H]2C(=O)NCc2ccc(C(F)(F)F)cc2)cc1	13%
COc1cccc(N2C(=O)NC(=NC3CCCCC3)C23CCN([S+](=O)([O-])c2ccccc2)C3)c1 (stereo not given)	-20%
CNC(=O)N1CCC(Cc2ncc(C)n2CCOC)C1 (stereo not given)	2%
CC1=C(C(=O)Nc2ccc(C)cc2)C(c2ccccc2Cl)n2nnnc2N1 (stereo not given)	23%
CC(=O)Nc1ccc(C(=O)CSc2nnc(-c3ccccc3)n2-c2ccccc2)cc1	15%
Cc1ccc(-n2c(SCC(=O)NCc3ccc(F)cc3)nc3c([nH]c4ccccc43)c2=O)cc1	i
CCC1CCCCN1CCCNC(=O)c1ccc2c(c1)N(Cc1ccc(Cl)cc1)C(=O)c1ccccc1S2(=O)=O (stereo not given)	4µM*
CC(C)C(=O)N1Cc2ccccc2CC2(CCCN(CC3CCOCC3)C2)C1 (stereo not given)	7.1µM*
CCC(=O)NCCc1nc2cc(NC(=O)c3cccc(Br)c3)ccc2n1C	-19%
COc1ccc(-c2coc3c2c(C)cc2oc(=O)cc(C)c23)cc1	-9%
CCc1nn(CC(=O)N2CCN(c3cccc(C)c3)C(C)C2)c(=O)c2cc3sccc3n12 (stereo not given)	-27%
OCc1cccc(-c2ccc3ncc(Nc4cccnc4)n3n2)c1	-4%[44.1 µM]
COc1ccccc1CCC(=O)Nc1cccn2nc(C(C)C)nc12	10µM*
CCN1c2cc(C(=O)NCc3cccc(Cl)c3)ccc2C(=O)N2CCCCCC21 (stereo not given)	-4%
CC(=O)NC[C@@H]1C=C(C)[C@H](Cc2nnc(-c3cncn3C)o2)C[C@H]1C(C)C	0%[44.1 µM]
Cc1cccc(C(=O)Nc2nc(-c3nnn(-c4cc(C)ccc4C)c3C)ns2)c1	-13%
CC1CCCN(c2ncnc3c2CN(c2ccccc2F)C(=O)CN3C)C1 (stereo not given)	-11%
CCOc1cc(=O)n2c(c1C(=O)Nc1ccc(Cl)cc1)CCCC2	2%
Cn1nccc1-c1ccc2ncn(-c3ccc(F)cc3F)c(=O)c2n1	i
COc1ccc(-c2nnc(C[C@@H]3C[C@@H](C(C)C)[C@H](CN4CCN(C)CC4)C=C3C)o2)cc1	i
COC1CN(c2cccc(F)c2)C12CCN(C(=O)c1ccncc1)CC2 (stereo not given)	i
O=C(CCCn1c(=O)[nH]c2ccccc2c1=O)N1CCN(c2ccccc2)CC1	10µM*
COc1cccc(-c2[nH]ncc2CN)c1	3%
Cc1ccc(CN2CCCC3(CN[S+](=O)([O-])c4ccccc4N3)C2)cc1 (stereo not given)	-27%
SMILES	Pf Dd2 growth
CC(C)CCN1CCC(N2CCN(S(=O)(=O)c3ccc4c(c3)CCC4)CC2)C1=O (stereo not given)	7.1µM*
CCOc1ccc(-c2csc(/C(C#N)=C/c3ccc(Br)cc3)n2)cc1	7%
OCC1CCCCN1CCNC1CCN(c2ccc3c(c2)OCO3)CC1 (stereo not given)	-6%
Cc1ccccc1-c1onc(C)c1C(=O)NCc1cccc(F)c1F	i
CC(C)N1CCC(CC(=O)N2CCn3nc(Cc4ccccc4)cc3C2)CC1	10µM*
Cn1c(=O)c2c(-c3cccc(Br)c3)n(CCO)cc2n(C)c1=O	i
O=C(Cn1c(=O)oc2cc(S(=O)(=O)N3CCCCC3)ccc21)Nc1cccc(Cl)c1	-2%
COc1ccc(CN2CCN(Cc3cc(=O)oc4cc(C)ccc34)CC2)c(OC)c1OC	-6%
Cc1oc(-c2ccc(Cl)cc2)nc1CN1C(=O)CN=C(c2ccccc2)c2cc(Cl)ccc21	i
O=C(Nc1ccc(-c2nnc3n2CCCC3)cc1)c1cc(F)ccc1F	i
O=C(Nc1cccc(F)c1)[C@H](CSCc1ccccc1)N1Cc2ccccc2C1=O	i
Cc1ccc2[nH]c(=O)c(CN(C(=O)c3cccc(Cl)c3)C(C)(C)C)cc2c1	-16%
CN1C(=O)c2cccn2CC1CNS(=O)(=O)c1ccc(F)cc1 (stereo not given)	5%
O=C1c2cnc(-c3ccoc3)nc2OCCN1Cc1ccc(F)cc1F	i
CCNC(=O)c1cc2c(=O)[nH]c(-c3ccccc3)cn2n1	8%
O=C1NCc2ccccc2CC12CCN(Cc1ccsc1)CC2	-27%
Cc1ccc(C)c(NC(=O)C(Cc2ccccc2)n2cccc2)c1 (stereo not given)	-7%
COC[C@H]1C[C@@H](NC(=O)c2cc(C(C)(C)C)oc2C)[C@H](O)[C@@H]1O	i
COc1ccc(-c2nc3n(n2)C(=O)CC(c2ccc(Cl)cc2)S3)cc1 (stereo not given)	39%
COc1ccccc1-c1nc2c(c(SCc3cccc(Cl)c3)n1)Cc1c(CO)cnc(C)c1O2	2.5µM*
COc1ccc(OC)c(CN2CCOc3ccc(C(=O)NCc4ccc(C)cc4)cc3C2)c1	-9%
COc1ccc(C(=O)N2CC[C@H](c3nnc(-c4ccccc4)o3)C2)cc1	-17%[44.1 µM]
O=C1CCCN1CC(=O)N1CCC(c2nc(CCOc3ccc(F)cc3)no2)C1 (stereo not given)	i
O=C(CSc1nc(=O)[nH]c2c1CCCC2)NCc1ccccc1	25%
O=C(Nc1ccc2c(N3CCCC3)ncnc2c1)c1ccc(Cl)cc1	2.8µM*
SMILES	Pf Dd2 growth
CCOC(=O)c1c(NC(=O)c2ccc(S(=O)(=O)N(C)C)cc2)sc2c1CCN(C)C2	i
CCOC(=O)C[C@@H]1C[C@@H](C(C)C)[C@H](CNC(=O)c2ccc(F)cc2)C=C1C	11µM*
CCCOc1nccnc1NC1CCN(S(=O)(=O)CC)CC1	9%[5.79 µM]
CCOc1ccccc1NC(=O)N1C[C@H](Oc2ccccc2)C[C@@H]1C(=O)NCCOC	-5%
Cc1ccc(-c2nc(CS(=O)(=O)CC(=O)Nc3cc(C)ccc3C)c(C)o2)cc1	-7%
Cc1noc(C)c1CN1CCN(c2ccc(F)cc2)CC1	-13%
COc1ccc(C(=O)N2[C@@H]3CC[C@H]2CC(NC(=O)c2ccncc2)C3)c(OC)n1 (stereo not given in full)	i
Cc1nn(CC(=O)N2CCCC2)c(=O)c2nc(C(C)C)sc12	-11%
CCOc1ccc(NC(=O)Cn2c(C)ccc(NC(=O)Nc3cccc(C)c3)c2=O)cc1	i
O=C(NCC(c1cccnc1)N1CCOCC1)C(=O)Nc1cccc(Cl)c1 (stereo not given)	-15%
c1ccc(CC2=NOC3(CCN(Cc4ccccc4)C3)C2)cc1 (stereo not given)	4.5µM*
CC(C)n1ccnc1CN1CCC2(CCCO2)CCC1=O (stereo not given)	5%
COc1ccc(CCC(=O)NC2CC(=O)N(c3cccc(F)c3)C2)cc1 (stereo not given)	46%
COc1ccc(CN2CCNc3cnc(Nc4cccnc4)cc3C2)cc1O	1%[44.1 µM]
CCn1ncc(CN(C)C(=O)c2c(C)oc3c2CN(Cc2ccc(OC)cc2)CC3)c1C	11µM*
N[C@H]1CN(C(=O)c2ccccc2Oc2ccccc2)C[C@@H]1C1CC1	6.3µM*
